# Screening data (PubChem BioAssay)
# HSF1 inh: HSF1 inhibition; NIH3T3-HGL HSE-luciferase, MG132-induced, luminescence 8 h; active compounds read low; activity change, negative = inhibition, % at 7.5 µM (by protocol); actives 0.77% (n = 300,000); AID 2098;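 active = more than half of replicate wells show activity change below -50%, luminescence cut by over half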;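 also: luciferase reports HSF-1 transcriptional activity via heat shock element; 0% = median of DMSO wells and -100% = zero luminescence signal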
# AHR act: human AHR activation; AHR-responsive luciferase reporter cells, luminescence; activation, % at 5 µM; actives 2.5% (n = 320,000); in the data active = activation above about 47%;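 also: 0% = vehicle wells and 100% = reference agonist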
# FXN GAA850 act: increases GAA850 frataxin promoter reporter activity; HEK293 lucGAA850 FXN promoter luciferase reporter, 24 h; percent of 10 µM SAHA response; activation, % at 6 µM; actives 0.56% (n = 360,000);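 active = activation above the average of all compounds screened plus 3 SD, cutoff fixed separately per campaign, cut at about 7.5% in these data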;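 also: 0% = DMSO wells and 100% = 10 µM SAHA wells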
# HSF-1 act: increases HSF-1 driven luciferase reporter signal | NIH3T3-HGL HSF-1 luciferase reporter, MG132, 8 h; 100% = twice DMSO control signal | activation, % at 9 µM | actives 1.7% (n = 300,000) | AID 504408;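 active = mean replicate activation of at least 50% with a set share of replicates each reaching 50%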;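 also: 0% = median of the neutral control wells and 100% = twice that signal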
# GAA30 counter: GAA30 FXN promoter activation counter-screen; shares compounds with FXN GAA850 act; HEK293 lucGAA30 FXN promoter luciferase, 24 h; DMSO = 0%, 5 µM ipriflavone = 100%; activation, % at 6 µM; actives 66% (n = 1,900);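 active = mean activation above the mean of solvent-only control wells plus 3 SD, cut at about 22% in these data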;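 also: counterscreen of GAA850 promoter hits where activity marks nonselective or luminescence artifacts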
# GAA850 confirm: GAA850 FXN promoter activation confirmation | activation, % at 6 µM | HEK293 lucGAA850 FXN promoter luciferase reporter, 24 h; 100% = activation by SAHA | actives 86% (n = 1,900) | shares compounds with FXN GAA850 act;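 active = mean activation above a set limit taken from the primary screen, cut at about 8% in these data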;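 also: 0% = DMSO wells and 100% = 10 µM SAHA wells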
# * = called active by the depositor; u = inconclusive; x = no result shown. Only some compounds are listed: those with a hit (about 4.6% of all), similar ones and a draw of the others.
SMILES,HSF1 inh,AHR act,FXN GAA850 act,HSF-1 act,GAA30 counter,GAA850 confirm
COC(=O)C1=C(C)N(C)C(=O)NC1c1cc(Cl)c(O)c(OC)c1 (stereo unspecified),13.5,2.1,7.8*,20.2,9.8,11.8*
Cc1occc1C(=O)N/N=C/c1ccc2c(c1)OCO2,24.7,40.0,0.8,34.3,x,x
Cc1cc(C)c(C#N)c(SCc2nnc(-c3ccccc3[N+](=O)[O-])o2)n1,19.6,4.7,8.9*,36.5,108.5*,40.8*
O=C(Nc1ccc(Cl)cc1Cl)c1cc2ccccc2o1,28.7,14.9,2.5,40.4,x,x
COC(=O)C1=C(C)N(C)C(=O)NC1c1cc(Cl)cc(Cl)c1OC (stereo unspecified),x,-2.0,-0.7,x,x,x
COc1ccc(CC(N)c2csc(NC(=O)Nc3ccccc3Cc3ccccc3)n2)cc1 (stereo unspecified),x,x,14.9*,x,14.1,7.7*
CN(C)c1ccc(O)c2c1CC1CC3C(N(C)C)C(=O)C(C(N)=O)=C(O)[C@@]3(O)C(=O)C1=C2O (stereo partly specified),0.0,-1.1,25.0*,-8.4,23.6*,6.5
COC(=O)N(C)C[C@@H]1OCc2ccccc2-c2c(n(C)c3ccccc23)C(=O)N([C@H](C)CO)C[C@@H]1C,x,x,15.6*,x,32.9*,14.2*
CC[C@]12c3[nH]c4ccc(Cl)cc4c3CCN1C(=O)[C@@H](CC(=O)NCC13CC4CC(CC(C4)C1)C3)C[C@@H]2C(=O)N1CCN(C(=O)c2ccco2)CC1,x,x,-2.1,x,x,x
CCOC(=O)c1sc(-c2ccc(OC)cc2)cc1N,17.2,-0.7,9.7*,46.0,108.5*,30.0*
O=C(Cc1nc2ccccc2[nH]1)c1ccc([N+](=O)[O-])cc1,28.4,14.1,4.5,u,x,x
CN1CCN(NC(=O)/C=C/c2ccc(C(C)(C)C)cc2)CC1,-5.9,5.7,5.3,10.0,x,x
O=C(c1ccco1)N1CCN(C(=O)c2ccc(-c3ccccc3Cl)o2)CC1,x,1.0,7.6*,x,88.1*,30.4*
Cc1ccc(-c2noc(-c3cc4ccccc4oc3=O)n2)cc1,7.2,0.9,-2.1,-4.1,x,x
Cc1cccc2cc(CN(CC3CCCO3)C(=S)NCc3ccco3)c(=O)[nH]c12 (stereo unspecified),1.9,12.5,-4.1,16.5,x,x
CN(NC(=O)C(C)(C)C)c1nc(-c2ccccc2)nnc1C(F)(F)F,3.4,0.7,1.9,7.7,x,x
Cc1cc(C)cc(NC(=S)N(Cc2ccc(Cl)cc2)Cc2ccc(C(=O)O)cc2)c1,16.9,-1.4,-2.8,16.7,x,x
Cc1ccc(S(=O)(=O)NCCC(=O)NCCc2ccccc2)cc1,x,x,2.1,x,x,x
O=C(COc1ccccc1Cl)NC(=O)NC1CCCC1,x,0.2,8.0*,x,111.4*,29.6*
O=C(OCC1CC(c2ccccc2Cl)=NO1)c1ccc(Br)cc1 (stereo unspecified),-4.9,3.3,7.6*,0.3,11.4,4.7
CCOC(=O)c1c(CSC(=N)N)n(-c2ccccc2)c2cc(Br)c(OC(C)=O)cc12,-2.2,-0.5,10.1*,25.1,-6.6,32.8*
Cc1ccc(C2=NN=C(NC(=O)CSc3nc(C)cc(C)n3)SC2)cc1,-3.4,37.0,x,-1.3,x,x
O=C1Cc2c([nH]c3ccc(Br)cc23)-c2ccccc2N1,x,x,67.5*,x,167.3*,201.3*
CC1CCC(NC(=O)CCn2ccc3cc(S(=O)(=O)N4CCCC4)ccc32)CC1 (stereo unspecified),4.3,-0.1,8.4*,24.0,8.8,8.9*
Cc1ccccc1CS(=O)(=O)c1nnc([C@H](Cc2ccccc2)NC(=O)OC(C)(C)C)o1,9.3,-2.3,12.3*,35.9,-20.6,6.5
SMILES,HSF1 inh,AHR act,FXN GAA850 act,HSF-1 act,GAA30 counter,GAA850 confirm
O=C(O)c1ccccc1NN=C1CCCCC1,1.5,18.3,9.0*,4.2,38.0*,7.2
COCCNc1nc(SC)nc2sc3c(c12)CCN(C)C3,-5.7,4.6,0.9,-4.3,x,x
O=C(CCCc1nc2ccccc2s1)Nc1nccs1,7.2,31.8,1.8,5.5,x,x
COc1ccc2c(c1)[C@H]1[C@H](CO2)[C@H](c2ccccc2)[C@]2(C)C(=O)N(Cc3ccc(C)cc3)CC(=O)N12,x,-0.3,12.6*,x,11.5,9.0*
COc1ccc(CNC(=O)CSc2nc3ccc(OC)cc3[nH]2)cc1,-2.0,17.0,0.2,-2.2,x,x
Cc1cc(OC(=O)c2ccc(S(=O)(=O)N3CCCC3)cc2)c([N+](=O)[O-])c(=O)[nH]1,-11.3,-0.9,3.2,2.1,x,x
COc1ccccc1CNC(=O)c1oc2ccccc2c1C,4.5,40.8,2.9,-7.7,x,x
COc1cccc(CNS(=O)(=O)c2c(C(=O)N3CCCCC3)c(C)n(C)c2C)c1,-0.8,0.0,0.6,-6.6,x,x
CCOC(=O)CSCC(=O)N1CCC(Cc2ccccc2)CC1,-4.6,0.5,-0.3,5.7,x,x
CC(NS(=O)(=O)c1ccc(Br)cc1)C(c1cccs1)N1CCN(C)CC1 (stereo unspecified),-5.9,1.3,17.4*,-7.0,11.0,1.8
S=C(c1ccc(-c2ccccc2Cl)o1)N1CCCCC1,22.4,0.8,8.6*,38.0,112.8*,39.2*
CC(=O)N1CCN(c2ccc(NC(=O)c3ccc([N+](=O)[O-])o3)cc2Cl)CC1,-88.0*,-4.1,7.7*,-89.2,41.0*,27.8*
C/C(CC(=O)NCc1ccccc1Cl)=N/NC(=O)c1ccccn1,7.6,2.7,8.2*,24.5,49.6*,13.7*
Cc1c(N(C(=O)Nc2ccccc2)C2=NCC(C)S2)c(=O)n(-c2ccccc2)n1C (stereo unspecified),10.5,-2.2,-0.5,40.6,x,x
COc1ccc(S(=O)(=O)n2oc(=O)cc2-c2ccccc2)cc1,1.8,1.7,2.0,-15.8,x,x
CN(C)c1ccc(O)c2c1CC1CC3[C@@H](N(C)C)C(=O)C(C(N)=O)C(=O)[C@]3(O)C(=O)C1C2=O (stereo partly specified),x,9.8,10.8*,x,35.2*,10.9*
Cc1cc(C)c(C#N)c(Oc2ccc(O)cc2)n1,-12.9,1.5,0.0,0.6,x,x
Cc1ccc(OCC(=O)N(Cc2ccco2)C2CCS(=O)(=O)C2)cc1C (stereo unspecified),-6.4,0.5,1.4,-16.2,x,x
N#Cc1nc(COc2ccccc2)oc1NCCN1CCOCC1,-0.9,2.1,2.5,-0.8,x,x
Cc1ccc2c(C(=O)CN3CCN(C4CCCCC4)CC3)c(C)[nH]c2c1,-4.2,19.5,0.6,9.7,x,x
COc1ccccc1/C=C/C(=O)OCC(=O)c1c[nH]c2ccccc12,x,16.6,-1.0,x,x,x
O=c1oc2ccccc2cc1-c1nc2ccccc2o1,0.2,15.8,8.4*,-1.9,122.2*,36.9*
CCCn1c(=N)n(CC(=O)c2cccs2)c2ccccc21,-4.8,18.3,-1.4,5.1,x,x
c1ccc(C2=Nn3c(nnc3-c3cc(-c4ccccc4)n[nH]3)SC2)cc1,3.4,-0.4,8.3*,-9.7,41.4*,23.3*
Cc1ccc([C@H]2C[C@@H](O)[C@H](n3cc(COC(=O)c4ccccc4)nn3)CN2C(=O)C2CCCCC2)cc1,x,x,-3.2,x,x,x
